Among the data in PubChem BioAssay (NCI) are growth values, retold here.

About 83,000 compounds went through this panel and 20% of them were active in at least one assay; those are over-represented in the sample as a whole.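 In brief: 96-well plates, 48 h treatment, single concentration, percent growth endpoint.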 A number with no mark means an inactive call. The source made the active and inactive calls. How the source made its calls: active means growth percent below 10; inactive means the rest.

The subject of the first test is SR leukemia. In words: NCI-60 one-dose screen, 48 h (100 = growth as untreated, 0 = no growth, -100 = all killed). The following applies: 10 µM unless noted.
As for `CN(C)CCCNC(=O)c1cncnc1Nc1ccc2c(ccn2Cc2cccc(F)c2)c1`, the growth is -10.3% (active).
With `CCOC(=O)/C(=C(/C)NCC(C)C)c1cc(O)c(O)c2c(C)cc(=O)[nH]c12`, the growth is 18.4%.
The same measure, in the same setting: for `COc1ccc(Nc2ncc(C#N)c(NCCCNC(=O)C3CCC3)n2)cc1` the value was 46.3%; for `C=C1SC(=Nc2ccccc2Cl)N(C(=O)c2sc3ccccc3c2Cl)C1(C)C`, 65.4%; for `CN1CC(c2ccc(Br)cc2)C(C(=O)c2ccc(Br)cc2)C12C(=O)Nc1ccccc12` (stereo not drawn), 68.1%.
Regarding `CC(C)Cc1nc(Nc2ccccc2)[nH]c(=O)c1C#N`, the growth is 34.2%.
In the case of `CC(C)(C)c1ccc(S(=O)(=O)Oc2ccc(-c3sc4cc(OS(=O)(=O)c5ccc(C(C)(C)C)cc5)ccc4c3C(=O)c3ccc(OCCN4CCCCC4)cc3)cc2)cc1`, the growth was 104%.
In the case of `Nc1ncccc1O`, the growth is 65.5%.
Same read-out and setting: for `COc1cc(C[C@H]2COc3cc(O)cc(O)c3C2=O)ccc1O` the value was 19%; for `CCN(CC)C(=O)CC1=C(C)/C(=C/c2[nH]c(-c3ccc[nH]3)cc2OC)N=C1C`, -30% (active).
Still for that read-out and setting: for `COc1ccc(C2CC(c3ccccc3)=NN2C(=O)c2cc(OC)c(OC)c(OC)c2)cc1O` (stereo not drawn) the value was 29.8%.
As to `C[C@@H]1CN(c2cnc(C(=O)Nc3cc(F)cc4cccnc34)cn2)C[C@H](C)N1`, the growth is 28.6%.
Turning to `O=C(Nc1cc(Cl)ccc1O)c1ccccc1Nc1ccnc(C(F)(F)F)c1`, the growth was -26.3% (active).
As to `O=c1ccc2ccc(OCCN3CCCCC3)cc2o1`, the growth is -35.7% (active).
For `CC1(C)CC(=O)C2=C(C1)C(c1ccc(Cl)cc1)n1ncc(C#N)c1N2` (stereo not drawn), the growth is 109%.
As to `CCOC(=O)C1=C(CCl)N(C)C(=O)NC1c1ccc2c(c1)OCO2` (stereo not drawn), the growth was 19.8%.
The same measure, in the same setting: for `COc1ccc(-c2cc(C(=O)N3N=C(c4ccc(N)cc4)CC3c3ccc(Cl)cc3)c3ccccc3n2)cc1` (stereo not drawn) the value was 14.5%; for `Cn1cc(-c2csc(-c3cn(C)c4ccccc34)n2)c2cnccc21`, -0.518% (active).
As for `CC(C)c1ccc2c(c1)CC[C@H]1[C@](C)(C(=O)OCC#CCN3CCCC3)CCC[C@]21C`, the growth was 52.5%.
For the molecule `Cc1cc(=O)n(C(=S)Nc2ccc(Cl)cc2)c2cc(O)ccc12`, the growth was 108%.
On to `O=C1Nc2ccc(Cl)cc2/C1=C/c1ccc[nH]1`, for which the growth is 50.4%.
In the case of `COc1nc(/C=C\Nc2ccc3c(c2)OCCOCCOCCOCCO3)nc(OC)n1`, the growth was 119%.
The same measure, in the same setting: for `CC1=C2CC/C(C)=C/CC[C@]3(C)O[C@H]3CC/C(C)=C/[C@H]2OC1` the value was 87.6%.
As for `CCN1C(=O)N(CC)C2C1NN=c1s/c(=C\c3ccc(OC)cc3)c(=O)n12` (stereo not drawn), the growth is 12.1%.
`Cc1nn(C)c2ncnc(N/N=C/c3cccc(O)c3O)c12`: the growth was 7.79% (active).
`CC(C)C1C2=C(NCCN1C(=O)c1ccncc1)C(C)(C)N(Cc1ccccc1)C2=O` (stereo not drawn): the growth was 89.4%.
Turning to `CN(C)c1ccc(C(=S)c2ccc(N(C)C)cc2)cc1`, the growth was 33.2%.
In the case of `CSc1ccc(N2C(=N)C(=S)N(c3ccc(C)cc3)C2=O)cc1`, the growth was 80.3%.
Turning to `CCOC(=O)C/C(=N\Nc1cc(=O)[nH]c2ccc(C)cc12)C(=O)OCC`, the growth is 46.4%.
Same read-out and setting: for `Clc1ccc(Nc2ncc(Cc3cccc(Cl)c3Cl)s2)cc1` the value was 102%; for `CCOC(=O)c1nnn(-c2no[n+]([O-])c2-c2ccc(OC)cc2)c1COc1cccc2cccnc12`, 6.52% (active).
For the molecule `NC(=O)c1ccccc1OCC(=O)Nc1ccc(Cl)c(Cl)c1`, the growth is 71.4%.
Take `C=C1CC[C@@H]2C(C)(C)[C@H](O)CC[C@@]2(C)[C@@H]1COc1ccc2ccc(=O)oc2c1`: the growth was 85.5%.
On to `O=S(Nc1ccccc1)c1ccc(Cl)cc1` (stereo not drawn), for which the growth was 78.8%.
The same measure, in the same setting: for `COc1cccc(-c2cn3nc(-c4cn(C)c5ccccc45)sc3n2)c1` the value was 24.9%; for `COc1cc2c(cc1-c1c(C)noc1C)ncc1nc(CN3CCOCC3)n([C@H](C)COC(F)F)c12`, 33.7%; for `CN1c2ccccc2S(=O)(=O)n2c(SCC(=O)Nc3nc4ccc(F)cc4s3)nnc21`, 59.8%.
Turning to `O=S(=O)(Nc1cc(Sc2nc3ccccc3s2)c(O)c2ccccc12)c1ccc2ccccc2c1`, the growth was 100%.
The same measure, in the same setting: for `Cn1c(C#N)ccc1-c1ccc(F)c(NC(=O)c2ccc(F)cc2)c1` the value was 29.4%.

Another test has as its system RPMI-8226 leukemia. Described as above. As to conditions: 10 µM unless noted.
Regarding `CN(C)CCCNC(=O)c1cncnc1Nc1ccc2c(ccn2Cc2cccc(F)c2)c1`, the growth is 86.3%.
Consider `CCOC(=O)/C(=C(/C)NCC(C)C)c1cc(O)c(O)c2c(C)cc(=O)[nH]c12`, for which the growth is 19.2%.
Take `COc1ccc(Nc2ncc(C#N)c(NCCCNC(=O)C3CCC3)n2)cc1`: the growth was 85.8%.
For the molecule `C=C1SC(=Nc2ccccc2Cl)N(C(=O)c2sc3ccccc3c2Cl)C1(C)C`, the growth was 4.32% (active).
As to `CN1CC(c2ccc(Br)cc2)C(C(=O)c2ccc(Br)cc2)C12C(=O)Nc1ccccc12` (stereo not drawn), the growth is 62.3%.
As for `CC(C)Cc1nc(Nc2ccccc2)[nH]c(=O)c1C#N`, the growth was 25.1%.
For the molecule `CC(C)(C)c1ccc(S(=O)(=O)Oc2ccc(-c3sc4cc(OS(=O)(=O)c5ccc(C(C)(C)C)cc5)ccc4c3C(=O)c3ccc(OCCN4CCCCC4)cc3)cc2)cc1`, the growth is 93.6%.
For `Nc1ncccc1O`, the growth is 87%.
On the same count and under the same terms, for `COc1cc(C[C@H]2COc3cc(O)cc(O)c3C2=O)ccc1O` the value was 18.2%; for `CCN(CC)C(=O)CC1=C(C)/C(=C/c2[nH]c(-c3ccc[nH]3)cc2OC)N=C1C`, 13.7%; for `COc1ccc(C2CC(c3ccccc3)=NN2C(=O)c2cc(OC)c(OC)c(OC)c2)cc1O` (stereo not drawn), -20.5% (active).
In the case of `C[C@@H]1CN(c2cnc(C(=O)Nc3cc(F)cc4cccnc34)cn2)C[C@H](C)N1`, the growth was 26%.
`O=C(Nc1cc(Cl)ccc1O)c1ccccc1Nc1ccnc(C(F)(F)F)c1`: the growth was -21.5% (active).
As to `O=c1ccc2ccc(OCCN3CCCCC3)cc2o1`, the growth was -23.8% (active).
On to `CC1(C)CC(=O)C2=C(C1)C(c1ccc(Cl)cc1)n1ncc(C#N)c1N2` (stereo not drawn), for which the growth was 96%.
Consider `CCOC(=O)C1=C(CCl)N(C)C(=O)NC1c1ccc2c(c1)OCO2` (stereo not drawn), for which the growth is 12.3%.
Take `COc1ccc(-c2cc(C(=O)N3N=C(c4ccc(N)cc4)CC3c3ccc(Cl)cc3)c3ccccc3n2)cc1` (stereo not drawn): the growth was 16.2%.
`Cn1cc(-c2csc(-c3cn(C)c4ccccc34)n2)c2cnccc21`: the growth is -18.6% (active).
With `CC(C)c1ccc2c(c1)CC[C@H]1[C@](C)(C(=O)OCC#CCN3CCCC3)CCC[C@]21C`, the growth is 47.5%.
As for `Cc1cc(=O)n(C(=S)Nc2ccc(Cl)cc2)c2cc(O)ccc12`, the growth is 113%.
Same read-out and setting: for `O=C1Nc2ccc(Cl)cc2/C1=C/c1ccc[nH]1` the value was 101%; for `COc1nc(/C=C\Nc2ccc3c(c2)OCCOCCOCCOCCO3)nc(OC)n1`, 94.3%.
On to `CC1=C2CC/C(C)=C/CC[C@]3(C)O[C@H]3CC/C(C)=C/[C@H]2OC1`, for which the growth is 93.6%.
Take `CCN1C(=O)N(CC)C2C1NN=c1s/c(=C\c3ccc(OC)cc3)c(=O)n12` (stereo not drawn): the growth is 20.6%.
On to `Cc1nn(C)c2ncnc(N/N=C/c3cccc(O)c3O)c12`, for which the growth was -8.14% (active).
Turning to `CC(C)C1C2=C(NCCN1C(=O)c1ccncc1)C(C)(C)N(Cc1ccccc1)C2=O` (stereo not drawn), the growth is 112%.
`CN(C)c1ccc(C(=S)c2ccc(N(C)C)cc2)cc1`: the growth is 83.1%.
In the case of `CSc1ccc(N2C(=N)C(=S)N(c3ccc(C)cc3)C2=O)cc1`, the growth was 89%.
Consider `CCOC(=O)C/C(=N\Nc1cc(=O)[nH]c2ccc(C)cc12)C(=O)OCC`, for which the growth was 91.3%.
On the same count and under the same terms, for `Clc1ccc(Nc2ncc(Cc3cccc(Cl)c3Cl)s2)cc1` the value was 89.4%.
Turning to `CCOC(=O)c1nnn(-c2no[n+]([O-])c2-c2ccc(OC)cc2)c1COc1cccc2cccnc12`, the growth is 4.48% (active).
On the same count and under the same terms, for `NC(=O)c1ccccc1OCC(=O)Nc1ccc(Cl)c(Cl)c1` the value was 66.5%; for `C=C1CC[C@@H]2C(C)(C)[C@H](O)CC[C@@]2(C)[C@@H]1COc1ccc2ccc(=O)oc2c1`, 6.64% (active); for `O=S(Nc1ccccc1)c1ccc(Cl)cc1` (stereo not drawn), 99.3%.
As to `COc1cccc(-c2cn3nc(-c4cn(C)c5ccccc45)sc3n2)c1`, the growth is 97%.
For `COc1cc2c(cc1-c1c(C)noc1C)ncc1nc(CN3CCOCC3)n([C@H](C)COC(F)F)c12`, the growth is 10.1%.
Turning to `CN1c2ccccc2S(=O)(=O)n2c(SCC(=O)Nc3nc4ccc(F)cc4s3)nnc21`, the growth is 70.1%.
Regarding `O=S(=O)(Nc1cc(Sc2nc3ccccc3s2)c(O)c2ccccc12)c1ccc2ccccc2c1`, the growth is 88.5%.
Take `Cn1c(C#N)ccc1-c1ccc(F)c(NC(=O)c2ccc(F)cc2)c1`: the growth was 70.1%.
